From PubChem BioAssay (NCATS)
Results filed as inconclusive are left out. Activity calls are given as the source filed them. Calls follow the shape of the dose curve; as a rule, active = well fitted inhibition curve with a large enough effect; inconclusive = small, poorly fitted or top-dose-only effect; inactive = flat fitted curve, though single readings scatter.

How the values were obtained:
[1] = target: Luciferin 4-monooxygenase (Photinus pyralis) (UniProt P08659); test: Biochemical firefly luciferase enzyme assay for NPC (AID 624030);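 also: purified P. pyralis luciferase at 10 nM with luciferin and ATP substrate; 0% = DMSO and -100% = full luciferase inhibition by PTC124 control; nearly all actives have a fitted effect of over 70% in size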
Luciferin 4-monooxygenase (Photinus pyralis), sequence (P08659 whole entry, looked up): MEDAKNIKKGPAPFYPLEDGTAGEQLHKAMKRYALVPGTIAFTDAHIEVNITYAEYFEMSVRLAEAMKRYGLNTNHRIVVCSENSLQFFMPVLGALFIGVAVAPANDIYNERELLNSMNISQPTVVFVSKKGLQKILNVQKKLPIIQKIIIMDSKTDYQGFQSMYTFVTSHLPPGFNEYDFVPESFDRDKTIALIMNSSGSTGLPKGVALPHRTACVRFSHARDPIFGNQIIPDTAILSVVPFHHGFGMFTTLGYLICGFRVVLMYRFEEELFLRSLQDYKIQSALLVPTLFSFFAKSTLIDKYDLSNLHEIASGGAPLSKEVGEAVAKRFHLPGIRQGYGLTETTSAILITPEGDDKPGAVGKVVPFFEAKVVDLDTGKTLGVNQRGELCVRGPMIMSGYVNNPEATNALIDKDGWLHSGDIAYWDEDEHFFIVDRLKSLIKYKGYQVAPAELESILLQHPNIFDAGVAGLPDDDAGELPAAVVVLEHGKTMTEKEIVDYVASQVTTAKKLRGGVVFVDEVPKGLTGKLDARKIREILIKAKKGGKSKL
Summary of the method: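 Purified P. pyralis luciferase at 10 nM in 50 mM Tris Acetate (final), luminescence read within 5 minutes of enzyme addition to compounds. Activity normalised to PTC124 versus DMSO; concentration-response curves classed by r2, magnitude and activity.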

[2] = qHTS profiling for inhibitors of Plasmodium falciparum proliferation (AID 504749); also: potency is read from the fitted curve at half-maximal effect;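 as to activity, negative = inhibition: 0% = DMSO vehicle and full inhibition = artemisinin control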; as to all read-outs here: nearly all actives have a fitted effect of over 60% in size; settings: P. falciparum in erythrocytes, SYBR Green DNA, 72 h; for activity, negative = inhibition: at 28.7 µM (top of the series)
Summary of the method: (§1)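 Each compound contacts P. falciparum-infected red blood cells for 72 h at 37 C; lysis buffer (Tris, EDTA, saponin, Triton X, SYBR Green I) is added and fluorescence measured next morning; values normalized to controls.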

ATS189 = test: as above; settings: P. falciparum in erythrocytes, SYBR Green DNA, 72 h; series mostly up to 28.7 µM
Summary of the method: as §1

CP185 = test: as above; settings: P. falciparum in erythrocytes, SYBR Green DNA, 72 h; series mostly up to 28.7 µM
Summary of the method: as §1

CP191 = test: as above; settings: P. falciparum in erythrocytes, SYBR Green DNA, 72 h; series mostly up to 28.7 µM
Summary of the method: as §1

CP192 = test: as above; settings: P. falciparum in erythrocytes, SYBR Green DNA, 72 h; series mostly up to 28.7 µM
Summary of the method: as §1

CP238 = test: as above; settings: P. falciparum in erythrocytes, SYBR Green DNA, 72 h; series mostly up to 28.7 µM
Summary of the method: as §1

CP250 = test: as above; settings: P. falciparum in erythrocytes, SYBR Green DNA, 72 h; series mostly up to 28.7 µM
Summary of the method: as §1

CP252 = test: as above; settings: P. falciparum in erythrocytes, SYBR Green DNA, 72 h; series mostly up to 28.7 µM
Summary of the method: as §1

CP256 = test: as above; settings: P. falciparum in erythrocytes, SYBR Green DNA, 72 h; series mostly up to 28.7 µM
Summary of the method: as §1

CP262 = test: as above; settings: P. falciparum in erythrocytes, SYBR Green DNA, 72 h; series mostly up to 28.7 µM
Summary of the method: as §1

CP329 = test: as above; settings: P. falciparum in erythrocytes, SYBR Green DNA, 72 h; series mostly up to 28.7 µM
Summary of the method: as §1

Dd2 = test: as above; settings: P. falciparum in erythrocytes, SYBR Green DNA, 72 h; series mostly up to 28.7 µM
Summary of the method: as §1

FAB9 = test: as above; settings: P. falciparum in erythrocytes, SYBR Green DNA, 72 h; series mostly up to 28.7 µM
Summary of the method: as §1

PC49 = test: as above; settings: P. falciparum in erythrocytes, SYBR Green DNA, 72 h; series mostly up to 28.7 µM
Summary of the method: as §1

TAB109 = test: as above; settings: P. falciparum in erythrocytes, SYBR Green DNA, 72 h; series mostly up to 28.7 µM
Summary of the method: as §1

C=C[C@H]1CN2CCC1C[C@H]2[C@H](O)c1ccnc2ccc(OC)cc12 (stereo not given in full)
active: Potency ([2]; parasite line A) 141 nM | Potency ([2]; parasite line B) 141 nM | Potency (ATS189) 1120 nM | Potency (CP185) 794 nM | Potency (CP191) 708 nM | Potency (CP192) 1690 nM | Potency (CP238) 1580 nM | Potency (CP250) 1000 nM | Potency (CP252) 891 nM | Potency (CP256) 794 nM | Potency (CP262) 757 nM | Potency (CP329) 1690 nM | Potency (Dd2) 891 nM | Potency (FAB9) 794 nM | Potency (PC49) 1260 nM | Potency (TAB109) 501 nM
inactive: Potency [1]

CCN(CC)C(=O)[C@@]1(c2ccccc2)C[C@@H]1CN
inactive: Potency [1] | activity, negative = inhibition ([2]; parasite line A) 3.47% | activity, negative = inhibition ([2]; parasite line B) 2.1% | Potency (ATS189) | Potency (CP185) | Potency (CP191) | Potency (CP192) | Potency (CP238) | Potency (CP250) | Potency (CP252) | Potency (CP256) | Potency (CP262) | Potency (CP329) | Potency (Dd2) | Potency (FAB9) | Potency (PC49)

CC1=C[C@@H](O)CC(C)(C)[C@@H]1/C=C/C(C)=C/C=C/C(C)=C/C=C/C=C(C)/C=C/C=C(C)/C=C/C1=C(C)C[C@H](O)CC1(C)C
inactive: Potency [1] | activity, negative = inhibition ([2]; parasite line A) -23.3% | Potency (ATS189) | Potency (CP185) | Potency (CP191) | Potency (CP192) | Potency (CP238) | Potency (CP250) | Potency (CP252) | Potency (CP256) | Potency (CP262) | Potency (CP329) | Potency (TAB109)
active: Potency (Dd2) 12600 nM | Potency (PC49) 10000 nM

CO/N=C(/C(=O)N[C@@H]1C(=O)N2C(C(=O)O)=C(CSc3nc(C)c(CC(=O)O)s3)CS[C@H]12)c1csc(N)n1
inactive: Potency [1] | activity, negative = inhibition ([2]; parasite line A) 5.91% | activity, negative = inhibition ([2]; parasite line B) 4.95% | Potency (ATS189) | Potency (CP185) | Potency (CP191) | Potency (CP192) | Potency (CP238) | Potency (CP250) | Potency (CP252) | Potency (CP256) | Potency (CP262) | Potency (CP329) | Potency (Dd2) | Potency (FAB9) | Potency (PC49) | Potency (TAB109)

CC1=C(C/C=C(\C)CCCC(C)CCCC(C)CCCC(C)C)C(=O)c2ccccc2C1=O (stereo not given)
active: Potency (Dd2) 8910 nM
inactive: Potency [1] | activity, negative = inhibition ([2]; parasite line A) -26.3% | Potency (CP185) | Potency (CP192) | Potency (CP238) | Potency (CP250) | Potency (CP252) | Potency (CP256) | Potency (CP262) | Potency (CP329) | Potency (FAB9) | Potency (PC49)

C[n+]1c2cc(N)ccc2cc2ccc(N)cc21
active: Potency ([2]; parasite line A) 398 nM | Potency ([2]; parasite line B) 1000 nM | Potency (ATS189) 1120 nM | Potency (CP185) 631 nM | Potency (CP191) 282 nM | Potency (CP192) 1200 nM | Potency (CP238) 708 nM | Potency (CP250) 1120 nM | Potency (CP252) 794 nM | Potency (CP256) 1000 nM | Potency (CP262) 1350 nM | Potency (CP329) 1070 nM | Potency (Dd2) 355 nM | Potency (FAB9) 199 nM | Potency (PC49) 447 nM | Potency (TAB109) 447 nM
inactive: Potency [1]

O=c1ccn(C2OC(COP(=O)(O)OC3C(CO)OC(n4ccc(=O)[nH]c4=O)C3O)C(O)C2O)c(=O)[nH]1 (stereo not given)
inactive: Potency [1] | activity, negative = inhibition ([2]; parasite line A) 0.515% | activity, negative = inhibition ([2]; parasite line B) 10.1% | Potency (ATS189) | Potency (CP185) | Potency (CP191) | Potency (CP192) | Potency (CP238) | Potency (CP250) | Potency (CP252) | Potency (CP256) | Potency (CP262) | Potency (CP329) | Potency (Dd2) | Potency (FAB9) | Potency (PC49) | Potency (TAB109)

CN[C@H](C)CCC=C(C)C
inactive: Potency [1]
active: Potency ([2]; parasite line A) 355 nM | Potency ([2]; parasite line B) 141 nM | Potency (ATS189) 282 nM | Potency (CP185) 708 nM | Potency (CP191) 708 nM | Potency (CP192) 953 nM | Potency (CP238) 355 nM | Potency (CP250) 631 nM | Potency (CP252) 355 nM | Potency (CP256) 631 nM | Potency (CP262) 1070 nM | Potency (Dd2) 79.4 nM | Potency (FAB9) 1410 nM | Potency (PC49) 282 nM | Potency (TAB109) 398 nM

C[C@]12CC[C@@H]3c4ccc(O)cc4CC[C@H]3[C@@H]1C[C@H](O)C2O (stereo not given in full)
inactive: Potency [1] | activity, negative = inhibition ([2]; parasite line A) 7.19% | activity, negative = inhibition ([2]; parasite line B) 12.7% | Potency (ATS189) | Potency (CP185) | Potency (CP191) | Potency (CP192) | Potency (CP238) | Potency (CP250) | Potency (CP252) | Potency (CP256) | Potency (CP262) | Potency (CP329) | Potency (Dd2) | Potency (FAB9) | Potency (PC49) | Potency (TAB109)
